A number with no mark means an inactive call. Records with an inconclusive call do not appear. Calls of active or inactive are those of the source. Unless noted, calls come from the whole dose curve; as a rule, active = well fitted curve in the direction sought with a large enough effect in the repeat runs; inconclusive = weak or mixed curves; inactive = no such curve, though single readings can be large; an effect the other way counts as inactive or inconclusive.

For assay [1], the target named is Estrogen receptor beta (Homo sapiens) (UniProt Q92731). Nature of the assay: qHTS assay to identify small molecule agonists of the estrogen receptor beta (ER-beta) signaling pathway (AID 1259377; active = well fitted activation curve with a large enough effect in the signal ratio in the repeat runs, not every such curve was filed as active; the % refers to the signal ratio). In short, it runs like this: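 Read-out: beta-lactamase FRET fluorescence. Cell line: ER-beta-UAS-bla HEK293T in 2% charcoal-stripped FBS. Exposure: 16 hr at 37C. Substrate step: 2 h at room temperature.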
Sequence of Estrogen receptor beta (Homo sapiens) (Q92731 whole entry, looked up): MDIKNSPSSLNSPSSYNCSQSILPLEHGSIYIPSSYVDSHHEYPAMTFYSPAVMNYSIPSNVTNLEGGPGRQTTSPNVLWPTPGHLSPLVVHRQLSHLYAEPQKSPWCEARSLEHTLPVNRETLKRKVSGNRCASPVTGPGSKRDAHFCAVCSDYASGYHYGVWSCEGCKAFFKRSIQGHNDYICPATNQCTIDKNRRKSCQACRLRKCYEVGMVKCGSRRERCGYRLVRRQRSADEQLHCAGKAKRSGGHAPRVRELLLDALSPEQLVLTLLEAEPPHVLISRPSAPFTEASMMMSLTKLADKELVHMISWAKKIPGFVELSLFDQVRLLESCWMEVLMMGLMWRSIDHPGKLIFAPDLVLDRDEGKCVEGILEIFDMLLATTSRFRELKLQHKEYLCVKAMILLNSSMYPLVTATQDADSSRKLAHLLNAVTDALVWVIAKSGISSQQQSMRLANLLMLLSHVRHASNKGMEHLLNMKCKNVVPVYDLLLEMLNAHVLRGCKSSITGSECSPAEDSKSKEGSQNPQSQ
(qHTS replaces the single test concentration by a dilution series.)

For assay [2] the target is unchanged. Nature of the assay: qHTS assay to identify small molecule antagonists of the estrogen receptor beta (ER-beta) signaling pathway (AID 1259378; active = well fitted inhibition curve with a large enough effect in the signal ratio in the repeat runs, not every such curve was filed as active; the % refers to the signal ratio; note: potency is the fitted concentration of half-maximal effect). In short, it runs like this:
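Antagonist mode: compounds added to beta-lactamase reporter HEK293T ER-beta-UAS cells stimulated with E2 (1nM final), 16 hr at 37C. LiveBLAzer B/G FRET substrate, 2 hours room temperature, fluorescence read-out.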

A short description of assay [3]: qHTS assay to identify small molecule agonists of the androgen receptor (AR) signaling pathway in the presence of an antagonist - cell viability counter screen (AID 1259379). Note: nearly all actives have a fitted effect of over 25% in size. Note: potency is the fitted concentration of half-maximal effect. In short, it runs like this:
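MDA-kb2 cells (MMTV-luciferase, AR/GR), 3,000/well, 5 h attachment, then 3.0 µM nilutamide (final) and compounds at 15 concentrations. Viability by CellTiter-Fluor fluorescence after 16 h at 37 °C, 0% CO2, in the reporter wells.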

The target in assay [4] is Androgen receptor (Homo sapiens) (UniProt P10275). The assay is described as follows: qHTS assay to identify small molecule agonists of the androgen receptor (AR) signaling pathway in the presence of an antagonist (AID 1259381; calls by dose curve; note: nearly all actives have a fitted effect of over 15% in size). In short, it runs like this:
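MDA-kb2 cells carrying MMTV-luciferase (AR/GR responsive), 3,000 cells/well, co-treated with 3.0 uM nilutamide final. Compounds at 15 concentrations, 16 hr at 37C without CO2. Luciferase luminescence read after 30 min with ONE-Glo.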

A short description of assay [5]: qHTS assay to identify small molecule antagonists of the estrogen receptor beta (ER-beta) signaling pathway - cell viability counter screen (AID 1259382). Note: nearly all actives have a fitted effect of over 55% in size. Note: potency is the fitted concentration of half-maximal effect. In short, it runs like this:
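ER-beta-UAS-bla HEK293T cells in 2% charcoal-stripped FBS medium, treated with compound plus 1 nM 17-beta-estradiol for 16 h at 37C. Viability read by CellTiter-Glo luminescence after 30 min at room temperature in the same wells.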

For assay [6], the target named is Estrogen receptor (Homo sapiens) (UniProt P03372). Nature of the assay: qHTS assay to identify small molecule agonists of the estrogen receptor alpha (ER-alpha) signaling pathway in the presence of an antagonist (AID 1259383; calls by dose curve; note: top concentration of the series differs between compounds; nearly all actives have a fitted effect of over 15% in size). In short, it runs like this: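 VM7Luc4E2 cells express endogenous full-length ER-alpha with an ERE-luciferase reporter and were hormone-deprived for 5 days. Compounds at 15 concentrations were added with 10.0nM ICI-182,780 for 22hr at 37C. Luminescence was read with ONE-Glo.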
Sequence of Estrogen receptor (Homo sapiens) (P03372 whole entry, looked up): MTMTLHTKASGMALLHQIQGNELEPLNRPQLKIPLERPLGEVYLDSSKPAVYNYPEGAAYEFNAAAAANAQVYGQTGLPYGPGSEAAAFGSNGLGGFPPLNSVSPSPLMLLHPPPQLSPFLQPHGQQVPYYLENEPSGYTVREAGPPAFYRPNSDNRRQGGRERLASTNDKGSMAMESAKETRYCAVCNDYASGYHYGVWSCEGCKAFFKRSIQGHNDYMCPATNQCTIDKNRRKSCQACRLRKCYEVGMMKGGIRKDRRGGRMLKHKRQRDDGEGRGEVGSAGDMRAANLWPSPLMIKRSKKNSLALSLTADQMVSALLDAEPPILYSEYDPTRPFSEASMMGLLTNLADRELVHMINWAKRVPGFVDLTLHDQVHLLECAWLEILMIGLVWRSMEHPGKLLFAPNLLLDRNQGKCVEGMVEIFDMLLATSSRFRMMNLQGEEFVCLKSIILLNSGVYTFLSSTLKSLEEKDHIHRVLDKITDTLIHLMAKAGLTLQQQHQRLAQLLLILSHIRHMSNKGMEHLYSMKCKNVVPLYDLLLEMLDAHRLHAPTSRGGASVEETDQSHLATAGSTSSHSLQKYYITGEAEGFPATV

Assay [7] is described as follows: qHTS assay to identify small molecule agonists or antagonists of the thyroid stimulating hormone receptor (TSHR) signaling pathway - wild type cell line counter screen (AID 1259384; calls by dose curve). In short, it runs like this:
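Counter screen in untransfected Hek293: compounds (15-point titration, triplicate) plus phosphodiesterase inhibitor Ro20-1724 added after 18 h plating; 30 min RT. Intracellular cAMP via competitive d2/cryptate immunoassay, 1 h incubation.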

The target in assay [8] is Thyrotropin receptor (Homo sapiens) (UniProt P16473). Nature of the assay: qHTS assay to identify small molecule antagonists of the thyroid stimulating hormone receptor (TSHR) signaling pathway (AID 1259385; calls by dose curve; note: nearly all actives have a fitted effect of over 20% in size). In short, it runs like this:
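Antagonist mode: compound-treated TSHR-expressing HEK293 cells were stimulated with 1.5 ng/mL TSH (final) in presence of Ro20-1724 for 30 min at RT. HTRF cAMP detection after 1 h; each compound tested at 15 concentrations, triplicate.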

The nature of assay [9]: qHTS assay to identify small molecule agonists of the estrogen receptor alpha (ER-alpha) signaling pathway in the presence of an antagonist - cell viability counter screen (AID 1259386).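 Note: series mostly up to about 92 µM; cells exposed to compounds for 22 h at 37 °C before the viability read; nearly all actives have a fitted effect of over 30% in size.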 In short, it runs like this: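 Cell viability in VM7Luc4E2 cells (endogenous full-length ER-alpha) measured by CellTiter-Fluor fluorescence in the same wells as the luciferase screen. Cells pre-cultured 5 days in charcoal-stripped serum, then treated 22 h with compounds at 15 concentrations plus 10.0nM ICI-182,780.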

For assay [10], the target named is Progesterone receptor (Homo sapiens) (UniProt P06401). The assay is described as follows: qHTS assay to identify small molecule agonists of the progesterone receptor (PR) signaling pathway (AID 1346784; calls by dose curve; note: nearly all actives have a fitted effect of over 30% in size). In short, it runs like this:
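Compounds were tested for PR agonism in HEK 293T cells bearing a beta-lactamase gene under UAS control. Treatment lasted 16 hr at 37C; signal came from fluorescence of a FRET substrate.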

The target is the same in assay [11]. The assay is described as follows: qHTS assay to identify small molecule antagonists of the progesterone receptor (PR) signaling pathway (AID 1346795; active = well fitted inhibition curve with a large enough effect in the signal ratio in the repeat runs, not every such curve was filed as active; the % refers to the signal ratio; note: potency is the fitted concentration of half-maximal effect). In short, it runs like this:
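In HEK293T cells bearing the PR-UAS-bla reporter, compound effects on promegestone-driven (1 nM) beta-lactamase expression are assessed after 16 hr using a fluorescent FRET substrate incubated 2 hr at room temperature.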

Assay [12] in a line: qHTS assay to identify small molecule antagonists of the progesterone receptor (PR) signaling pathway - cell viability counter screen (AID 1346798). Note: series mostly up to about 92 µM; nearly all actives have a fitted effect of over 50% in size. In short, it runs like this:
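Following a 4 hr attachment, PR-UAS-bla HEK293T cells in charcoal-stripped FBS medium were exposed to compounds with R5020 for 16 hr; CellTiter-Glo was added and luminescence read after 30 min at room temperature.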

Assay [13] is described as follows: qHTS assay to identify small molecule antagonists of the TGF-beta/Smad signaling pathway - cell viability counter screen (AID 1346824). Note: nearly all actives have a fitted effect of over 50% in size. In short, it runs like this:
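Cytotoxicity counter-screen run in the same wells as the beta-lactamase Smad reporter read: CellTiter-Glo luminescence after 30 min at room temperature. HEK 293T SBE-bla cells had 5 hr compound exposure at 37 C with TGF-beta1 (0.25 ng/mL stock).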

Assay [14] is described as follows: qHTS assay to identify small molecule agonists of the TGF-beta/Smad signaling pathway - cell viability counter screen (AID 1346829). Note: top concentration of the series differs between compounds; nearly all actives have a fitted effect of over 45% in size. In short, it runs like this:
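Tox21 qHTS format: SBE-bla HEK 293T cells treated with DMSO-dissolved compounds for 5 hr; CellTiter-Glo luminescence after 30 min at room temperature.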

Assay [15] can be described thus: qHTS assay to identify small molecule agonists of the TGF-beta/Smad signaling pathway (AID 1346859; active = well fitted activation curve with a large enough effect in the signal ratio in the repeat runs, not every such curve was filed as active; the % refers to the signal ratio; note: series mostly up to about 77 µM). In short, it runs like this:
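Each well held 4,000 SBE-bla HEK 293T cells incubated overnight before compound addition; 5 hr later the cleavable FRET substrate went on for 2 hr at room temperature, and fluorescence was read at two emissions.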

The nature of assay [16]: Human pregnane X receptor (PXR) small molecule agonists, qHTS cell viability counter screen (AID 1346977). Note: nearly all actives have a fitted effect of over 50% in size. Note: potency is the fitted concentration of half-maximal effect. In short, it runs like this:
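Tox21 qHTS format; PXR-Luc HepG2, 2,000/well, charcoal-stripped FBS 5%. Cpd exposure 24hr. Read: CellTiter-Fluor fluorescence, multiplexed with luciferase.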

Assay [17] is described as follows: qHTS assay to identify small molecule agonists of the progesterone receptor (PR) signaling pathway - cell viability counter screen (AID 1346799; calls by dose curve; note: nearly all actives have a fitted effect of over 45% in size). In short, it runs like this:
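Here, 3,000 PR-UAS-bla HEK293T cells per well were treated with compounds for 16 hr after a 6 hr preincubation at 37C and 5% CO2; cell viability is the CellTiter-Glo luminescence signal.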

The target in assay [18] is Thyrotropin-releasing hormone receptor (Homo sapiens) (UniProt P34981). Nature of the assay: qHTS assay to identify small molecule antagonists of the thyrotropin-releasing hormone receptor (TRHR) signaling pathway (AID 1346877; active = well fitted inhibition curve with a large enough effect in the repeat runs, not every such curve was filed as active; note: series mostly up to about 51 µM). In short, it runs like this:
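TRHR-expressing HEK293 cells loaded with calcium dye for 2 h at 37 C; compounds pre-incubated 5 min at room temperature before TRH challenge at 1 nM final. Intracellular calcium fluorescence read kinetically for 3 min; 15 concentrations in triplicate.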

Assay [19] has the same target. The assay is described as follows: qHTS assay to identify small molecule agonists of the thyrotropin-releasing hormone receptor (TRHR) signaling pathway (AID 1346891; calls by dose curve; note: series mostly up to about 58 µM). In short, it runs like this: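 Screening of agonists relied on calcium signalling in HEK293 cells expressing human TRHR: dye loading 2 h at 37 °C preceded compound addition and a 3-min fluorescence time course.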

The nature of assay [20]: qHTS assay to identify small molecule agonists of the estrogen receptor beta (ER-beta) signaling pathway - cell viability counter screen (AID 1259380). Note: potency is the fitted concentration of half-maximal effect; nearly all actives have a fitted effect of over 30% in size. In short, it runs like this:
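ER-beta-UAS-bla HEK293T cells in medium with 2% charcoal-stripped FBS, pre-incubated 6 hr, then treated 16 hr at 37C. Cytotoxicity read in the same wells by CellTiter-Glo luminescence after 30 min at room temperature.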

Sequence of Thyrotropin receptor (Homo sapiens) (P16473 whole entry, looked up): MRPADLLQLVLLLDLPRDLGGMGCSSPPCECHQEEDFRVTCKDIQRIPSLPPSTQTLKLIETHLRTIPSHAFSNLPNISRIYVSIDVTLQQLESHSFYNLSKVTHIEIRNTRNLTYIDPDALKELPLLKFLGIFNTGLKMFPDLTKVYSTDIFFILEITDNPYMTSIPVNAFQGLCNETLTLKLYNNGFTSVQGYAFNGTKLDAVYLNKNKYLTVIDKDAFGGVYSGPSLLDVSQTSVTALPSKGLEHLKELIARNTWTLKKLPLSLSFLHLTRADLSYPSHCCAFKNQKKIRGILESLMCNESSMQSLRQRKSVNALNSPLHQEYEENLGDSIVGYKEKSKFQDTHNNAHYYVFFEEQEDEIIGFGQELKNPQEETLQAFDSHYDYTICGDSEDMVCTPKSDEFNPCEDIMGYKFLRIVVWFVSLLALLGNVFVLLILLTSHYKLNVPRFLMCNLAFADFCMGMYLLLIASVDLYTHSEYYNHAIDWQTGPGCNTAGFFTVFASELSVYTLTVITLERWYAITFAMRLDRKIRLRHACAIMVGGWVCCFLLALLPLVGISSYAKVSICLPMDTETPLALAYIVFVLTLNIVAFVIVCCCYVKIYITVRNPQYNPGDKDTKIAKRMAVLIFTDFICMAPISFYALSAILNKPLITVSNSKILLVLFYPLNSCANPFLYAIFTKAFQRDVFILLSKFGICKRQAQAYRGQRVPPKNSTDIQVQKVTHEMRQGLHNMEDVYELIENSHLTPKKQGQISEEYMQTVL
Sequence of Progesterone receptor (Homo sapiens) (P06401 whole entry, looked up): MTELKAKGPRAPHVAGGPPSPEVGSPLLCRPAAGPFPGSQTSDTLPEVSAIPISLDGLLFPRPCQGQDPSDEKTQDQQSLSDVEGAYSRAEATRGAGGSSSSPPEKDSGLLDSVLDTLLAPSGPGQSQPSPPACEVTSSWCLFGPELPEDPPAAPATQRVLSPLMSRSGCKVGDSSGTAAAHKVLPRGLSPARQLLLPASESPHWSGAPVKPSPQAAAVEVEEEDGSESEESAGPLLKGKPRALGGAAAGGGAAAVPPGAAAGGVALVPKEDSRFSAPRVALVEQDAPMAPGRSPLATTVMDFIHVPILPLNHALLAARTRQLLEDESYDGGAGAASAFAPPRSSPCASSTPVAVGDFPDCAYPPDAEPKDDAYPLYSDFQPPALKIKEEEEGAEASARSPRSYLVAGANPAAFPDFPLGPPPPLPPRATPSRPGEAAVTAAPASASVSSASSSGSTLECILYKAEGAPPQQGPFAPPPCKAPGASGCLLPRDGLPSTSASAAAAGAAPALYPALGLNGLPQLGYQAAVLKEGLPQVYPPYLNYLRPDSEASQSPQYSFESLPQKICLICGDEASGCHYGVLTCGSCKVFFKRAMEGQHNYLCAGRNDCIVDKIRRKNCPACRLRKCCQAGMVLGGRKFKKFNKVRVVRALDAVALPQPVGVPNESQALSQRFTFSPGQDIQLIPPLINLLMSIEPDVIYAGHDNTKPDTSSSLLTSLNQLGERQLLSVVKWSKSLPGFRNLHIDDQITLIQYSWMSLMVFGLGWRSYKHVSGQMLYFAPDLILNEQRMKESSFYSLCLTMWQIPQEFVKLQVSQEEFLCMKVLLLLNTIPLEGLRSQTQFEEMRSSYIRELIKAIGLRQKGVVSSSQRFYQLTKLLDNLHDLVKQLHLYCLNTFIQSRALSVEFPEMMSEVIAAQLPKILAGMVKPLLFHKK
Sequence of Thyrotropin-releasing hormone receptor (Homo sapiens) (P34981 whole entry, looked up): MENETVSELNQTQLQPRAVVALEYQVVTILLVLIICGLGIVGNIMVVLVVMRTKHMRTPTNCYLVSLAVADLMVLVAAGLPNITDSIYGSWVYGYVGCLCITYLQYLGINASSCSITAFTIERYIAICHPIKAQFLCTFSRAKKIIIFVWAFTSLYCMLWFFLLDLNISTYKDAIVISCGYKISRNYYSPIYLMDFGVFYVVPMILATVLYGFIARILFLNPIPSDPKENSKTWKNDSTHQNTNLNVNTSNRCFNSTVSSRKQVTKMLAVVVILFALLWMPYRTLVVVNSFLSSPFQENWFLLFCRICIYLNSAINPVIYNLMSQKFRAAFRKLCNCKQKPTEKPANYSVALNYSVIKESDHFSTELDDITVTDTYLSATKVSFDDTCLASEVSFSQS
Sequence of Androgen receptor (Homo sapiens) (P10275 whole entry, looked up): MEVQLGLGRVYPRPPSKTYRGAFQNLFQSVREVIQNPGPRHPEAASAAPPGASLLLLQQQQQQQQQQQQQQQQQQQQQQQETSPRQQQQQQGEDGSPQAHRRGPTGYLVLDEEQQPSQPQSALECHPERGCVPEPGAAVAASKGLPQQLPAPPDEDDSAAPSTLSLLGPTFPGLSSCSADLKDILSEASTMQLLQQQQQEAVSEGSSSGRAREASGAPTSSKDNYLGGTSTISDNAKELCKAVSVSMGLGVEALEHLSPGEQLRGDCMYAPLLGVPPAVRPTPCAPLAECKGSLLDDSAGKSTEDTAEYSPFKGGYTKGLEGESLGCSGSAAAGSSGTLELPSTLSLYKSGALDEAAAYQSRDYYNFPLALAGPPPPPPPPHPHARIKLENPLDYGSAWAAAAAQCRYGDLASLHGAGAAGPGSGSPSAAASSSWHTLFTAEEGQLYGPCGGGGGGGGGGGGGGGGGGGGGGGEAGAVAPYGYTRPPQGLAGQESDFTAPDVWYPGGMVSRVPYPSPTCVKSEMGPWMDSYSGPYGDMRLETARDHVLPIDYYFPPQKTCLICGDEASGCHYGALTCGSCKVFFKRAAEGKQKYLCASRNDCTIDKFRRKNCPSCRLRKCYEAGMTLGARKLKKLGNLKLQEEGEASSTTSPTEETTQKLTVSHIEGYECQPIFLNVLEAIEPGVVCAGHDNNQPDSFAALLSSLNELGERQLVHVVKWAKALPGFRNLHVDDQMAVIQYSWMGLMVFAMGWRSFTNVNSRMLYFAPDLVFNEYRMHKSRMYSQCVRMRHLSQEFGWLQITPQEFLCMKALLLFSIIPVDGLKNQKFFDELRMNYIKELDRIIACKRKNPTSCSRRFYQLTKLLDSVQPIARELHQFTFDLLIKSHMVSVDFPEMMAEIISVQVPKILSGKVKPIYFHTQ

For `CCOB(OCC)OCC`, the Potency result in assay [1], in assay [2], in [3], in [4], in assay [5] and in [6] was “inactive” each time. The Potency entry in [8], in assay [9], in assay [11], in [12], in assay [13] and in assay [14] was “inactive” each time. In addition, the Potency result in assay [15] and in [16] was “inactive” in each case. Also, the result in [7] and in assay [10] was inactive.

For `CC(C)c1ccc(O)c(C(C)C)c1`, the Potency result in [1], in assay [2], in [3], in [5], in assay [6] and in assay [8] was “inactive” in each case. The Potency result in assay [9], in assay [11], in assay [12], in assay [17], in assay [13] and in assay [14] was “inactive” in each case. The Potency entry in assay [15], in [18], in [19] and in assay [16] was “inactive” in each case. Also, the outcome in assay [7] and in assay [10] was inactive.

As for `Cc1cn[nH]c1`, the Potency result in [1], in [2], in assay [3], in [4], in assay [5] and in assay [6] was “inactive” each time. The Potency result in assay [8], in assay [12], in assay [17], in [13], in assay [14] and in assay [15] was “inactive” throughout. In [16], the Potency result is “inactive”.

For `O=C1NCN(c2ccccc2)C12CCN(CCCC(c1ccc(F)cc1)c1ccc(F)cc1)CC2`, the Potency entry in [1], in assay [8], in [9], in assay [17] and in assay [19] was “inactive” in each case. Further, the Potency was 18.8 µM (active) in [2]; 29.8 µM (active) in assay [3]; 26.6 µM (active) in [5]; 26.6 µM (active) in assay [11]; 29.8 µM (active) in [16].

On to `CSc1c(Cl)c(Cl)c(Cl)c(Cl)c1Cl`, for which the Potency result in assay [1], in assay [2], in [3], in [5], in assay [9] and in assay [11] was “inactive” throughout. For the same compound, the Potency entry in assay [12], in assay [14], in assay [15], in [19] and in assay [16] was “inactive” in each case. Moreover, the compound was classed as inactive in [7] and in assay [10].

Take `O=C1OC(=O)c2cccc3cccc1c23`: the Potency entry in assay [1], in [2], in assay [3], in assay [5], in [6] and in assay [8] was “inactive” each time. The Potency result in assay [9], in [11], in assay [12], in assay [17], in [13] and in assay [14] was “inactive” each time. The Potency entry in assay [15], in assay [18], in assay [19] and in assay [16] was “inactive” throughout. For the same compound, in assay [7], the result was inactive.

With `Clc1ccc(C(c2ccccc2Cl)C(Cl)Cl)cc1` (centres undefined), the Potency entry in assay [1], in assay [3], in assay [5], in [8], in assay [9] and in assay [12] was “inactive” throughout. The Potency result in assay [13], in [14], in [15], in [18], in assay [19] and in assay [16] was “inactive” in each case. Besides, the Potency is 19.3 µM (active) in assay [2], 48.6 µM (active) in [20] and 3.44 µM (active) in assay [11]. Besides, the compound was classed as inactive in assay [7] and in assay [10].
